Source: PubChem BioAssay (NCATS)
Results filed as inconclusive are left out. The source made the active and inactive calls. Calls come from the whole dose curve; as a rule, active = well fitted inhibition curve with a large enough effect; inconclusive = small, poorly fitted or top-dose-only effect; inactive = flat fitted curve, though single readings scatter.

Tested on: DFO2036
Assay: qHTS profiling for inhibitors of Plasmodium falciparum proliferation (AID 504749); note: nearly all actives have a fitted effect of over 60% in size
Conditions: P. falciparum in erythrocytes, SYBR Green DNA, 72 h; series mostly up to 28.7 µM
Description: NIH National Institute of Allergy and Infectious Diseases [NIAID] NIH Chemical Genomics Center [NCGC] MLPCN Grant: None Assay Provider: Xinzhuan Su, NIAID NCGC Assay Overview: Plasmodium falciparum is a virulent malarial parasite that kills 1-2 million people worldwide each year. Transmitted by mosquitoes, the sporozoite form of the parasite enters the blood stream to infect hepatocytes, where they become merozoites that infect red blood cells (erythrocytes). Within erythrocytes, merozoites begin a […] cycle of growth and division, after which the parasite is released to infect new red blood cells. Gametocytes, which form within erythrocytes as well, circulate in the bloodstream and are ingested by the mosquito, thereby completing the life cycle. To profile malarial isolates for differential chemical responses and to identify inhibitors of malarial growth, an assay that measures P. falciparum growth and replication within erythrocytes was employed. This assay uses a DNA binding fluorescent dye (SYBR Green) to detect parasite DNA following cell lysis. Because mature erythrocytes lack DNA, only Plasmodium-derived DNA is detected.
NCGC Assay Protocol Summary: The SYBR Green viability assay was adapted from a method described previously (Plouffe et al., 2008). For screening 3 ul culture medium was dispensed into 1536 well black clear bottom plates (Aurora Biotechnologies) using a Multidrop Combi (Thermo Fisher Scientific Inc.), 23 nL compounds in DMSO were added by a pin tool (Kalypsys), and 5 ul of erythrocytes infected with P. falciparum (0.3% parasitemia, 2.5% hematocrit final concentration) were added. The plates were incubated at 37 C in a humidified incubator in 5% CO2 for 72 h, and 2 ul lysis buffer (20 mM Tris HCl, 10 mM EDTA, 0.16% saponin, 1.6% triton X, 10X SYBR Green I supplied as 10,000X […] by Invitrogen) was added to each well. The plates were mixed for 25 sec with gentle shaking and incubated overnight at room temperature in the dark. The following morning, fluorescence intensity at 485(14) nm excitation and 535(25) nm emission wavelengths was measured on an EnVision (Perkin Elmer) plate reader. Plate reads were normalized relative to the control inhibitor (0.29 uM artemisinin) and vehicle (DMSO) wells present on each plate and then corrected by an algorithm using vehicle-only control plates at the beginning and end of the compound plate stack.
Potency is the fitted concentration of half-maximal effect.

Potency, inactive:
CCN(CC)CC(=O)Nc1c(C)cc(C)cc1C
OCC1O[C@@H](O[C@@H]2C(CO)OC(O)C(O)C2O)C(O)C(O)C1O (stereo not given in full)
CCCCCCCCCCCCCCCC(=O)OC[C@H](O)[C@H]1OC[C@@H](O)[C@@H]1O
CC1(C)O[C@@H]2C[C@H]3[C@@H]4CCC5=CC(=O)C=C[C@]5(C)[C@H]4C(O)C[C@]3(C)[C@]2(C(=O)CO)O1 (stereo not given in full)
CN1[C@@H]2CC[C@@H]1CC(OC(=O)[C@H](CO)c1ccccc1)C2 (stereo not given in full)
Cc1ccc(/C=C2/C(=O)C3(C)CCC2C3(C)C)cc1 (stereo not given)
Cc1c(C)c2c(c(C)c1O)CCC(C)(CCCC(C)CCCC(C)CCCC(C)C)O2 (stereo not given)
CNC1C(O)C(OC2C(N)CC(N)C(OC3OC(CN)=CCC3N)C2O)OCC1(C)O (stereo not given)
Oc1cc2cc(CCN3CCN(c4nsc5ccccc45)CC3)c(Cl)cc2[nH]1
CCCCCCCCCCCCCCCC(=O)OCC(COP(=O)(O)OCC[N+](C)(C)C)OC(=O)CCCCCCCCCCCCCCC (stereo not given)
NC[C@@H]1O[C@H](OC2[C@@H](CO)O[C@@H](OC3[C@H](O)[C@H](N)C[C@H](N)[C@H]3OC3O[C@H](CO)[C@@H](O)[C@H](O)[C@@H]3N)[C@H]2O)C(N)[C@H](O)[C@@H]1O (stereo not given in full)
C[C@@H]1CCN(C(=O)[C@H](CCCNC(=N)N)NS(=O)(=O)c2cccc3c2NC[C@H](C)C3)[C@@H](C(=O)O)C1
C=C(CC[C@@H](C)[C@H]1CCC2[C@]1(C)CC[C@]13C[C@@]14CCC(OC(=O)/C=C/c1ccc(O)c(OC)c1)C(C)(C)[C@@H]4CC[C@@]23C)C(C)C (stereo not given in full)
OCC1O[C@H](O[C@H]2C(O)C(O)C(O)O[C@@H]2CO)C(O)C(O)C1O (stereo not given in full)
C=C1C(=O)O[C@@H]2[C@@H]1CC/C(C)=C\CC[C@@]1(C)O[C@H]21
O=C1NC(=O)C2C3C=CC(C3)C12 (stereo not given)
O=C(O)C(O)c1ccccc1 (stereo not given)
O=C(O)CC(O)CC(O)/C=C/c1c(C2CC2)nc2ccccc2c1-c1ccc(F)cc1 (stereo not given)
CO/N=C(/C(=O)N[C@@H]1C(=O)N2C(C(=O)O)=C(CSc3cnns3)CS[C@H]12)c1csc(N)n1
C[C@]12CC[C@@H]3c4ccc(O)cc4CC[C@H]3[C@@H]1CCC2OC(=O)CCC1CCCC1 (stereo not given in full)
Nc1ncn(C2C[C@H](O)[C@@H](CO)O2)c(=O)n1 (stereo not given in full)
Cc1cc2nc3c(=O)[nH]c(=O)nc-3n(CC(O)C(O)C(O)COP(=O)(O)O)c2cc1C (stereo not given)
Cn1cc(C(=O)[C@@H]2CCc3[nH]cnc3C2)c2ccccc21
CCCC[C@H]1C(=O)N(c2ccccc2)N(c2ccc(O)cc2)C1=O
C=C1C(n2cnc3c(=O)[nH]c(N)nc32)C[C@H](O)[C@H]1CO (stereo not given in full)
COc1ccc(C(=O)/C(Br)=C/C(=O)O)cc1
CCCC(=O)Nc1c(I)cc(I)c(C[C@H](CC)C(=O)O)c1I
C[C@@H]1C(SC2Cn3cnc[n+]3C2)=C(C(=O)[O-])N2C(=O)[C@H]([C@@H](C)O)[C@@H]12 (stereo not given in full)
CC1(C)OC[C@@H]2O[C@@]3(C(=O)O)OC(C)(C)O[C@@H]3[C@@H]2O1
O=[N+]([O-])O[C@H]1CO[C@H]2[C@@H]1OC[C@H]2O
CCCC(=O)O[C@]1(C(=O)COC(C)=O)CC[C@H]2C3C[C@H](F)C4=CC(=O)C=CC4(C)[C@@]3(F)[C@@H](O)CC21C (stereo not given in full)

Potency, active:
C=C[C@H]1CN2CCC1C[C@H]2[C@H](O)c1ccnc2ccc(OC)cc12 (stereo not given in full) 0.631 µM
CNC1=CN(O)C(c2ccccc2)=c2cc(Cl)ccc2=N1 3.16 µM
CC(=O)C1(O)Cc2c(O)c3c(c(O)c2C(OC2CC(N)C(O)C(C)O2)C1)C(=O)c1c(O)cccc1C3=O (stereo not given) 7.94 µM
Nc1nc2[nH]cc(CCc3ccc(C(=O)NC(CCC(=O)O)C(=O)O)cc3)c2c(=O)[nH]1 (stereo not given) 0.0631 µM
CCC(C(=O)O)C1OC(C(C)C(O)C(C)C(=O)C(CC)C2OC3(C=CC(O)C4(CCC(C)(C5CCC(O)(CC)C(C)O5)O4)O3)C(C)CC2C)C(C)CC1C (stereo not given) 0.126 µM
C=C[C@@]1(C)C[C@H](OC(=O)CSC(C)(C)CNC(=O)[C@@H](N)C(C)C)[C@@]2(C)C(C)CC[C@@]3(CCC(=O)[C@@H]32)[C@H](C)[C@H]1O (stereo not given in full) 0.631 µM
CCC(C(=O)C(C)C(O)C(C)CCc1ccc(C)c(O)c1C(=O)O)C1OC(CC)(C2CC[C@@](O)(CC)C(C)O2)CC1C (stereo not given in full) 1 µM
CCC(=O)O[C@]1(C(=O)CCl)[C@@H](C)CC2C3C[C@H](F)C4=CC(=O)C=CC4(C)[C@@]3(F)C(O)CC21C (stereo not given in full) 11.2 µM
C[C@H](CN1c2ccccc2Sc2cccnc21)N(C)C 11.2 µM
